Experimental data as given in PubChem BioAssay (Tox21).
Values joined by “and” are separate entries in the source; they are usually repeats but may differ in a detail not shown here. Equal values may be shown once. Records with an inconclusive call do not appear. Entries that show only a call come without a potency. Where a structure was tested more than once in an assay, its records may differ in their call. Active and inactive are the calls of the source. Unless noted, the call rests on the fitted dose curve; in most records, active means well fitted curve in the direction sought with a large enough effect in the repeat runs; inconclusive means weak or mixed curves; inactive means no such curve, though single readings can be large; an effect the other way counts as inactive or inconclusive.

Legend:
[1] = qHTS assay to identify small molecule antagonists of the glucocorticoid receptor (GR) signaling pathway - cell viability counter screen (AID 720693); further: nearly all actives have a fitted effect of over 55% in size
[2] = qHTS assay for identifying genotoxic compounds that show differential cytotoxicity against isogenic chicken DT40 cell lines with known DNA damage response pathways - wild type cell line (AID 743012); further: nearly all actives have a fitted effect of over 60% in size
Outline: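 Quantitative HTS on parental DT40 cells: 40 h compound treatment at 37 C/5% CO2, with viability then determined by CellTiter-Glo luminescence. Values serve as the DNA repair-proficient reference for differential cytotoxicity.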

[3] = qHTS assay for identifying genotoxic compounds that show differential cytotoxicity against isogenic chicken DT40 cell lines with known DNA damage response pathways - Rev3 mutant cell line (AID 743014); further: nearly all actives have a fitted effect of over 55% in size
[4] = qHTS assay for identifying genotoxic compounds that show differential cytotoxicity against isogenic chicken DT40 cell lines with known DNA damage response pathways - Rad54/Ku70 mutant cell line (AID 743015); further: nearly all actives have a fitted effect of over 60% in size
[5] = qHTS assay to identify small molecule antagonists of the androgen receptor (AR) signaling pathway - cell viability counter screen (AID 743033; further: nearly all actives have a fitted effect of over 45% in size)
[6] = target: Androgen receptor (Homo sapiens) (UniProt P10275); assay: qHTS assay to identify small molecule antagonists of the androgen receptor (AR) signaling pathway (AID 743035; active means well fitted inhibition curve with a large enough effect in the signal ratio in the repeat runs, not every such curve was filed as active; the % refers to the signal ratio)
Outline: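 Cell line: GeneBLAzer AR-UAS-bla GripTite (HEK293). Stimulus: R1881 added after compound. Exposure: 16 h, 37C, 5% CO2. Readout: LiveBLAzer B/G FRET fluorescence after 2 h at room temperature.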

[7] = target: Androgen receptor (Homo sapiens) (UniProt P10275); assay: qHTS assay to identify small molecule agonists of the androgen receptor (AR) signaling pathway using the MDA cell line (AID 743040; further: nearly all actives have a fitted effect of over 20% in size)
Outline: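 Luminescence from ONE-Glo, read after 30 min at room temperature, reflects MMTV-driven luciferase in MDA-kb2 cells (AR- and GR-responsive). Treatment lasted 16 h at 37C, 0% CO2.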

[8] = qHTS assay to identify small molecule antagonists of the androgen receptor (AR) signaling pathway using the MDA cell line - cell viability counter screen (AID 743041; further: nearly all actives have a fitted effect of over 45% in size)
Outline: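 Viability counter screen run alongside the AR antagonist reporter: cells seeded 5 h before compound, R1881 added, 16 h incubation at 37C without CO2, fluorescent CellTiter-Fluor signal quantified.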

[9] = target: Androgen receptor (Homo sapiens) (UniProt P10275); assay: qHTS assay to identify small molecule antagonists of the androgen receptor (AR) signaling pathway using the MDA cell line (AID 743042; further: nearly all actives have a fitted effect of over 55% in size)
Outline: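 MDA-kb2 cells (human breast carcinoma, stably carrying an MMTV-luciferase reporter responsive to AR and GR) were plated at 3,000 cells/well and preincubated 5 hr at 37C, then given compound plus R1881 agonist for 16 h. ONE-Glo luminescence was read.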

[10] = qHTS assay to identify small molecule antagonists of the thyroid receptor (TR) signaling pathway - cell viability counter screen (AID 743064); further: nearly all actives have a fitted effect of over 50% in size
Outline: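 In-well cytotoxicity read by CellTiter-Fluor (30 min, 37 C) following 23.5 h exposure of GH3 cells bearing a TRE-luciferase sensor. Compounds were added alongside 1 nM (final) T3 to drive TR transactivation.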

[11] = qHTS assay to identify small molecule antagonists of the thyroid receptor (TR) signaling pathway (AID 743065); further: series mostly up to about 70 µM; nearly all actives have a fitted effect of over 55% in size
Outline: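 GH3.TRE-Luc rat pituitary cells carrying two TR response elements driving luciferase were plated for 4 h, given compound plus 1 nM T3 (final), and incubated 23.5 h at 37 C. ONE-Glo luminescence measured reporter inhibition; CellTiter-Fluor fluorescence tracked cytotoxicity.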

[12] = test system: thyroid hormone receptor (rat, GH3 cells); assay: qHTS assay to identify small molecule agonists of the thyroid receptor (TR) signaling pathway (AID 743066; calls by dose curve)
[13] = target: Estrogen receptor (Homo sapiens) (UniProt P03372); assay: qHTS assay to identify small molecule antagonists of the estrogen receptor alpha (ER-alpha) signaling pathway (AID 743069; active means well fitted curve in the direction sought with a large enough effect in the signal ratio in the repeat runs, not every such curve was filed as active; the % refers to the signal ratio)
Outline: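 Estradiol-stimulated ER-alpha-UAS-bla HEK293 cells, 18 hr compound exposure at 37C. LiveBLAzer B/G substrate, 2 hr RT, fluorescence read.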

[14] = qHTS assay to identify small molecule antagonists of the estrogen receptor alpha (ER-alpha) signaling pathway - cell viability counter screen (AID 743074; calls by dose curve;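 further: HEK293 cells carrying ER-alpha-UAS-bla reporter stimulated with 17beta-estradiol; nearly all actives have a fitted effect of over 45% in size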)
[15] = target: Estrogen receptor (Homo sapiens) (UniProt P03372); assay: qHTS assay to identify small molecule agonists of the estrogen receptor alpha (ER-alpha) signaling pathway (AID 743075; calls by dose curve;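 further: HEK293 GripTite cells with ER-alpha and UAS-driven beta-lactamase reporter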)
[16] = target: Estrogen receptor (Homo sapiens) (UniProt P03372); assay: qHTS assay to identify small molecule agonists of the estrogen receptor alpha (ER-alpha) signaling pathway using the BG1 cell line (AID 743079); further: nearly all actives have a fitted effect of over 20% in size; further: potency means the concentration at half of the fitted maximal effect
[17] = qHTS assay to identify small molecule antagonists of the estrogen receptor alpha (ER-alpha) signaling pathway using the BG1 cell line (AID 743080; calls by dose curve;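 further: BG1 cells stimulated with 17beta-estradiol alongside compound; series mostly up to about 70 µM; nearly all actives have a fitted effect of over 25% in size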)
Outline: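 After 5 days in phenol-red-free 10% charcoal-stripped FBS medium, BG1-Luc-4E2 cells were seeded, left 24 h at 37 C, co-treated with compounds and 17beta-estradiol for 21.5 h, then assayed for viability and luciferase.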

[18] = qHTS assay to identify small molecule antagonists of the estrogen receptor alpha (ER-alpha) signaling pathway using the BG1 cell line - cell viability counter screen (AID 743081);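 further: compound given together with 17beta-estradiol as the ER stimulus; series mostly up to about 70 µM; nearly all actives have a fitted effect of over 45% in size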
Aromatase (Homo sapiens) = Aromatase (Homo sapiens) (UniProt P11511); assay: qHTS assay to identify aromatase inhibitors (AID 743083)
[19] = target: Androgen receptor (Homo sapiens) (UniProt P10275); assay: qHTS assay to identify small molecule agonists of the androgen receptor (AR) signaling pathway (AID 743036; active means well fitted activation curve with a large enough effect in the signal ratio in the repeat runs, with a control signal flat, not every such curve was filed as active; the % refers to the signal ratio)
Outline: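 Activation was read as beta-lactamase FRET signal from LiveBLAzer B/G substrate, added for 2 h at room temperature. Before that, GeneBLAzer AR-UAS-bla GripTite (HEK293) cells had 16 h compound exposure at 37C.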

Aromatase (Homo sapiens), sequence (P11511 whole entry, looked up): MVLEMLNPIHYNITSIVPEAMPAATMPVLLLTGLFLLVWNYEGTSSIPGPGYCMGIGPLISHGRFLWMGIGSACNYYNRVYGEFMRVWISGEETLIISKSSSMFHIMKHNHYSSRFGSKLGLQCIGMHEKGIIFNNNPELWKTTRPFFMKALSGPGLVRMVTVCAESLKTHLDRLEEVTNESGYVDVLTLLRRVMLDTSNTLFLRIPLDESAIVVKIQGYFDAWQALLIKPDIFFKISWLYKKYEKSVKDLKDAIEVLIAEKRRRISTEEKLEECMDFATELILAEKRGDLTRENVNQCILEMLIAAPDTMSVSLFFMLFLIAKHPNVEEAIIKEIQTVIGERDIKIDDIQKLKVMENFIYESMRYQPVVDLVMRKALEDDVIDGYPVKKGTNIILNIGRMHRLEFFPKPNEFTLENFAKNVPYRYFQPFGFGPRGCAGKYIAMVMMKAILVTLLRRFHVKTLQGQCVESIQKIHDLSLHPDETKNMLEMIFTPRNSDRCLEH
Estrogen receptor (Homo sapiens), sequence (P03372 whole entry, looked up): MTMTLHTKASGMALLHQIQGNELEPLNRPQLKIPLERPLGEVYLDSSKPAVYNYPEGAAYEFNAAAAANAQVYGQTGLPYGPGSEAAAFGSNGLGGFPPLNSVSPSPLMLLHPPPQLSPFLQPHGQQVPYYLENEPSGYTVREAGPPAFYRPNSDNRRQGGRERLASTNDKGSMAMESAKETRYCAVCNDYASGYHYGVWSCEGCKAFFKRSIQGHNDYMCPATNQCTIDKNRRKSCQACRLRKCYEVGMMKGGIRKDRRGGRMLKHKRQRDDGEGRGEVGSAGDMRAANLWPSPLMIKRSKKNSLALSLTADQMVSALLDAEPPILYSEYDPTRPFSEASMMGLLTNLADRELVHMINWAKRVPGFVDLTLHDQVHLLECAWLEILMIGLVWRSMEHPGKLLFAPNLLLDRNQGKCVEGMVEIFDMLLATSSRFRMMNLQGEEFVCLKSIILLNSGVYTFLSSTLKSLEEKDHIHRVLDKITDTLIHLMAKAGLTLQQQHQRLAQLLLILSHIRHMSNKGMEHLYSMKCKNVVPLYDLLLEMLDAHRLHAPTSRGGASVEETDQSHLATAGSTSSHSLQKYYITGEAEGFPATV
Androgen receptor (Homo sapiens), sequence (P10275 whole entry, looked up): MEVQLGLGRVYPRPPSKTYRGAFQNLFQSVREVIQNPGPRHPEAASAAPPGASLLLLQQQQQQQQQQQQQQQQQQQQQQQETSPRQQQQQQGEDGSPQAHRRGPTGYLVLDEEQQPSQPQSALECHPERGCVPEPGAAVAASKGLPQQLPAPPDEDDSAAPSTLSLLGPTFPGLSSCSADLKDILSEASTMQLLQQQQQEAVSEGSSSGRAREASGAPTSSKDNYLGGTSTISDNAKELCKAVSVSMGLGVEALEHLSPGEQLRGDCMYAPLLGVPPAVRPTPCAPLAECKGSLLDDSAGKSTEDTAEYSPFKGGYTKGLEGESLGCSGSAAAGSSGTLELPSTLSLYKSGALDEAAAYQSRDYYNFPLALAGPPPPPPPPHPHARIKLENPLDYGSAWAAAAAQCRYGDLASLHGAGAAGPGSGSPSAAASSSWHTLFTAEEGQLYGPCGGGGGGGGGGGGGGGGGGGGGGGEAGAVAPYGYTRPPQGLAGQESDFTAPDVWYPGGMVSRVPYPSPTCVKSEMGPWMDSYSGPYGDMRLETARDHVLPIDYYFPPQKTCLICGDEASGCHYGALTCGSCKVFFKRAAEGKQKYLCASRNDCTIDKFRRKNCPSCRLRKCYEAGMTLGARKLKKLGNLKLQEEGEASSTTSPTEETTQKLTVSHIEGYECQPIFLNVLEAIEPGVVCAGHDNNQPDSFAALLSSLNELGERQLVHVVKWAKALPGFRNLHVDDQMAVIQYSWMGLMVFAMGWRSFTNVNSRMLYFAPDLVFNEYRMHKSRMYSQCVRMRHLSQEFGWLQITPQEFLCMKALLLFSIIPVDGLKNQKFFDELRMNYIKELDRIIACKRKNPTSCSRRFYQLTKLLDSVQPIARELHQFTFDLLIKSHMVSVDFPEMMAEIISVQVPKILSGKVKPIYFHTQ

For Nc1c(CC(=O)O)cccc1C(=O)c1ccccc1, the Potency [1] was “inactive”, the Potency [2] was “inactive” and the Potency [3] was “inactive”. The Potency [4] was “inactive”, the Potency [5] was “inactive” and the Potency [6] was “inactive”. For the same molecule, the Potency [7] was “inactive”, the Potency [8] was “inactive” and the Potency [9] was “inactive”. The Potency [10] was “inactive”, the Potency [11] was “inactive” and the Potency [12] was “inactive”. For the same molecule, the Potency [13] was “inactive”, the Potency [14] was “inactive” and the Potency [15] was “inactive”. For the same molecule, the Potency [16] was “inactive and 10.6 µM (active)”, the Potency [17] was “inactive” and the Potency [18] was “inactive”. The Potency (Aromatase (Homo sapiens)) was “inactive”.

With C[N+](C)(C)CCOP(=O)(O)OP(=O)([O-])OC[C@H]1O[C@@H](n2ccc(N)nc2=O)[C@H](O)[C@@H]1O the Potency [1] was “inactive”, the Potency [2] was “inactive” and the Potency [3] was “inactive”. For the same molecule, the Potency [4] was “inactive”, the Potency [5] was “inactive” and the Potency [6] was “inactive”. The Potency [19] was “inactive”, the Potency [8] was “inactive” and the Potency [9] was “inactive”. The Potency [11] was “inactive”, the Potency [12] was “inactive” and the Potency [13] was “inactive”. The Potency [14] was “inactive”, the Potency [15] was “inactive” and the Potency [16] was “inactive”. The Potency [17] was “inactive”, the Potency [18] was “inactive” and the Potency (Aromatase (Homo sapiens)) was “inactive”.

For CCc1ncnc2cc(OC)c(OC)cc12, the Potency [1] was “inactive”, the Potency [2] was “inactive” and the Potency [3] was “inactive”. The Potency [4] was “inactive”, the Potency [5] was “inactive” and the Potency [6] was “inactive”. The Potency [7] was “inactive”, the Potency [8] was “inactive” and the Potency [9] was “inactive”. For the same molecule, the Potency [10] was “inactive”, the Potency [12] was “inactive” and the Potency [13] was “inactive”. For the same molecule, the Potency [14] was “inactive”, the Potency [15] was “inactive” and the Potency [16] was “inactive”. For the same molecule, the Potency [17] was “inactive”, the Potency [18] was “inactive” and the Potency (Aromatase (Homo sapiens)) was “inactive”.

In the case of CC(C)NCC1CCc2cc(CO)c([N+](=O)[O-])cc2N1 (centres undefined), the Potency [1] is reported as “inactive”, the Potency [2] is reported as “inactive” and the Potency [3] is reported as “inactive”. The Potency [4] was “inactive”, the Potency [5] was “inactive” and the Potency [6] was “inactive”. For the same molecule, the Potency [19] was “inactive”, the Potency [7] was “inactive” and the Potency [8] was “inactive”. The Potency [9] was “inactive”, the Potency [10] was “inactive” and the Potency [11] was “inactive”. The Potency [12] was “inactive”, the Potency [13] was “inactive” and the Potency [14] was “inactive”. For the same molecule, the Potency [15] was “inactive”, the Potency [16] was “inactive” and the Potency [17] was “inactive”. For the same molecule, the Potency (Aromatase (Homo sapiens)) was “inactive”.

For CN[C@@H]1[C@@H](O[C@H]2O[C@H](CO)[C@@H](N)[C@H](O)[C@H]2O)O[C@H]2C[C@@H](N)[C@@H](O[C@H]3[C@H](O)[C@@H](O)[C@H](N)C[C@@H]3N)O[C@@H]2[C@@H]1O, the Potency [1] was “inactive”, the Potency [2] was “inactive” and the Potency [3] was “inactive”. The Potency [4] was “inactive”, the Potency [5] was “inactive” and the Potency [6] was “inactive”. For the same molecule, the Potency [19] was “inactive”, the Potency [7] was “inactive” and the Potency [8] was “inactive”. The Potency [9] was “inactive”, the Potency [10] was “inactive” and the Potency [12] was “inactive”. For the same molecule, the Potency [13] was “inactive”, the Potency [14] was “inactive” and the Potency [15] was “inactive”. For the same molecule, the Potency [16] was “inactive”, the Potency [17] was “inactive” and the Potency [18] was “inactive”. The Potency (Aromatase (Homo sapiens)) was “inactive”.

With CCN1CCCC1CNC(=O)c1cc(S(=O)(=O)CC)ccc1OC (centres undefined) the Potency [1] was “inactive”, the Potency [2] was “inactive” and the Potency [3] was “inactive”. For the same molecule, the Potency [4] was “inactive”, the Potency [5] was “inactive” and the Potency [6] was “inactive”. For the same molecule, the Potency [19] was “inactive”, the Potency [7] was “inactive” and the Potency [8] was “inactive”. The Potency [9] was “inactive”, the Potency [10] was “inactive” and the Potency [11] was “inactive”. For the same molecule, the Potency [12] was “inactive”, the Potency [14] was “inactive” and the Potency [18] was “inactive”. For the same molecule, the Potency (Aromatase (Homo sapiens)) was “inactive”.

With O=C(O)[C@@H]1C[C@H](CP(=O)(O)O)CCN1 the Potency [1] was “inactive”, the Potency [2] was “inactive” and the Potency [3] was “inactive”. For the same molecule, the Potency [4] was “inactive”, the Potency [5] was “inactive” and the Potency [6] was “inactive”. For the same molecule, the Potency [19] was “inactive”, the Potency [7] was “inactive” and the Potency [8] was “inactive”. The Potency [9] was “inactive”, the Potency [13] was “inactive” and the Potency [14] was “inactive”. For the same molecule, the Potency [15] was “inactive”, the Potency [16] was “inactive” and the Potency [17] was “inactive”. The Potency [18] was “inactive” and the Potency (Aromatase (Homo sapiens)) was “inactive”.

With O=C(O)COc1ccccc1/C=N/NC(=O)c1ccncc1 the Potency [1] was “inactive”, the Potency [2] was “inactive” and the Potency [3] was “inactive”. The Potency [4] was “inactive”, the Potency [5] was “inactive” and the Potency [6] was “inactive”. For the same molecule, the Potency [19] was “inactive”, the Potency [7] was “inactive” and the Potency [8] was “inactive”. For the same molecule, the Potency [9] was “inactive”, the Potency [10] was “inactive” and the Potency [11] was “inactive”. For the same molecule, the Potency [12] was “inactive”, the Potency [13] was “inactive” and the Potency [14] was “inactive”. For the same molecule, the Potency [15] was “inactive”, the Potency [16] was “inactive” and the Potency [17] was “inactive”. For the same molecule, the Potency [18] was “inactive” and the Potency (Aromatase (Homo sapiens)) was “inactive”.

For O=C(O)COc1ccc(C(=O)c2cccs2)c(Cl)c1Cl, the Potency [1] was “inactive”, the Potency [2] was “inactive” and the Potency [3] was “inactive”. The Potency [4] was “inactive”, the Potency [5] was “inactive” and the Potency [6] was “inactive”. The Potency [7] was “inactive”, the Potency [8] was “inactive” and the Potency [9] was “inactive”. The Potency [10] was “inactive”, the Potency [11] was “inactive” and the Potency [12] was “inactive”. The Potency [13] was “inactive”, the Potency [14] was “inactive” and the Potency [15] was “inactive”. The Potency [16] was “inactive”, the Potency [17] was “inactive” and the Potency [18] was “inactive”. For the same molecule, the Potency (Aromatase (Homo sapiens)) was “inactive”.

For O=C(O)Cc1nn(Cc2ccc(Br)cc2F)c(=O)c2ccccc12, the Potency [1] was “inactive”, the Potency [2] was “inactive” and the Potency [3] was “inactive”. The Potency [4] was “inactive”, the Potency [5] was “inactive” and the Potency [6] was “inactive”. The Potency [19] was “inactive”, the Potency [7] was “inactive” and the Potency [8] was “inactive”. For the same molecule, the Potency [9] was “inactive”, the Potency [10] was “inactive” and the Potency [11] was “inactive”. The Potency [12] was “inactive”, the Potency [13] was “inactive” and the Potency [14] was “inactive”. The Potency [15] was “inactive”, the Potency [16] was “inactive” and the Potency [17] was “inactive”. The Potency [18] was “inactive” and the Potency (Aromatase (Homo sapiens)) was “inactive”.

In the case of O=C(O)/C=C/C(O)c1ccc(Cl)cc1 (centres undefined), the Potency [1] is reported as “inactive”, the Potency [2] is reported as “inactive” and the Potency [3] is reported as “inactive”. The Potency [4] was “inactive”, the Potency [5] was “inactive” and the Potency [6] was “inactive”. The Potency [7] was “inactive”, the Potency [8] was “inactive” and the Potency [9] was “inactive”. For the same molecule, the Potency [10] was “inactive”, the Potency [12] was “inactive” and the Potency [14] was “inactive”. The Potency [18] was “inactive” and the Potency (Aromatase (Homo sapiens)) was “inactive”.
